Measurements published in PubChem BioAssay AID739 (SRMLSC, 2007).
Among all 98,000 compounds or so, about 880 (0.9%) were called active. This excerpt belongs to a sample that is enriched for actives. Unmarked numbers belong to inactive results. Rule as the data show it: active = inhibition above about 30%; inactive = the rest.

Test: phenotypic screen on post-Golgi transport, primary screen (AID 739);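 also: yeast cells grown in 1536-well plates; yeast grown about 18 h at 30C before absorbance read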
Conditions: post-Golgi transport phenotypic cell assay; at 10 µM; hits give high values

SMILES | inhibition
N#Cc1nc(Cc2ccccc2)oc1NCCc1ccccc1 | 18.8%
COc1cc(SC)ccc1C(=O)NCCOc1ccccc1Cl | 4.48%
Cc1nc2ccc(NC(=O)C(F)(F)F)cc2o1 | -13.7%
O=C(C1CCN(S(=O)(=O)c2cccs2)CC1)N1CCCCCC1 | 34.1% (active)
O=C(COc1ccccc1F)NC1CC1 | 15.2%
CCOc1ccccc1Oc1cn[nH]c1-c1ccc(OC)cc1O | 80.9% (active)
COc1ccc2c(c1)CCc1c(C(=O)Nc3c(C)n(C)n(-c4ccccc4)c3=O)noc1-2 | 3.19%
CCCC(=O)N(CCc1ccccc1)Cc1nc2ccccc2c(=O)[nH]1 | -6.28%
O=C(CC(O)(C(F)(F)F)C(F)(F)F)Nc1ccc(Cl)c(Cl)c1 | 105% (active)
CCOc1ccc(C(=O)NCCCN2CCCC2=O)cc1 | 11.5%
NC(=NC(=O)c1ccccc1)N1CCOCC1 | -0.16%
CCN(CC)C(=O)CSc1nc2ccccc2n1CC(=O)N1CCN(c2ccccc2OC)CC1 | 11.2%
CCCCCCC(=O)Nc1nc(C)c(-c2csc(Nc3cc(Cl)ccc3OC)n2)s1 | -2.77%
Cc1nc2cc(NC(=O)CSc3nc4c(C)cccc4cc3C#N)ccc2s1 | -0.17%
O=C(c1ccc(Cl)cc1)c1ccc(OCC(O)CN2CCCCC2)cc1 (stereo not drawn) | 35.1% (active)
CCCc1ccc(OCC(=O)NNC(=S)NC(=O)c2ccco2)cc1 | 27.3%
CCOc1ccc(-c2cn(S(=O)(=O)c3cccc4nsnc34)nc2N)cc1 | 46.9% (active)
Cc1ccc(/C=N/NC(=O)C(NC(=O)c2ccccc2)c2n[nH]c(=O)c3ccccc23)cc1 (stereo not drawn) | 0.64%
COCc1[nH][nH]c(=O)c1C=Nc1ccc(F)cc1F | 5.45%
O=C(OCc1cn(-c2ccc(Cl)c(Cl)c2)nn1)c1ccccc1Cl | -1.94%
COC(=O)C1C(=O)NCC1c1ccc(C)cc1 (stereo not drawn) | -3.77%
O=C1c2ccccc2C2=Nc3ccccc3SC(c3ccccc3F)C12 (stereo not drawn) | 103% (active)
Clc1ccc(C2CC(c3cccs3)n3ncnc3N2)cc1Cl (stereo not drawn) | 1.99%
Cc1ccc(-c2nc3ccccc3[nH]2)cc1N | 0.67%

SMILES | inhibition
CCCCCCC(=O)Nc1nc(C)c(-c2csc(Nc3cccc(OC)c3)n2)s1 | -3.09%
CCOc1ccc(N(CC(=O)NC2CCCCCC2)S(=O)(=O)c2c(C)[nH]c(=O)[nH]c2=O)cc1 | -2.87%
COc1ccc(C2=NO[C@@H]3C(=O)N(Cc4ccccc4)C(=O)[C@H]23)cc1OC | 6.43%
CCCOn1c(-n2nc(C)cc2C)nc2ccccc2c1=O | 2.91%
CC1=NCCN1S(=O)(=O)c1ccc(Br)c(C)c1 | 3.83%
CC1CC2=C(CC1/C=N/NC(N)=S)C(C)(C)CCC2 (stereo not drawn) | 100% (active)
CN1CCN(c2ccc(NC(=O)COc3ccc(Cl)cc3Cl)cc2)CC1 | 0.47%
COc1ccc(C(CNC(=O)c2cccnc2SC)N2CCOCC2)cc1 (stereo not drawn) | -3.85%
Fc1ccc(N2N=C(c3cccs3)CC2c2ccco2)c(F)c1 (stereo not drawn) | 8.56%
Cn1cc(S(=O)(=O)N2CCC(Cc3ccccc3)CC2)c(=O)n(C)c1=O | 7.01%
CCOC(=O)c1cc2cc(C)ccc2[nH]1 | 39.6% (active)
O=C(CNC(=O)c1ccc(Cl)cc1Cl)NCC(=O)Nc1ccccc1N1CCOCC1 | -6.67%
Nc1c(-c2ccc(F)cc2)cnc2ncnn12 | 15.1%
Cc1cccc(C(=O)Nc2ccccc2-c2nnn(CC(=O)Nc3ccc4c(c3)OCCO4)n2)c1 | -5.17%
CS(=O)(=O)N1CCN(c2ccc(C(=O)NC3C4CC5CC(C4)CC3C5)cc2[N+](=O)[O-])CC1 (stereo not drawn) | -5.58%
O=c1c2ccccc2oc2nc(C3CCCCC3)n(Cc3ccco3)c(=O)c12 | 68.9% (active)
COC(=O)c1ccc(CSc2nncn2C)cc1 | 1.45%
Cc1ccc(S(=O)(=O)NCC(=O)N(CC(=O)NC(C)(C)C)Cc2cccs2)cc1 | -2.77%
Cc1ccccc1OCC(=O)Nc1ccc(N2CCN(C(=O)C(C)C)CC2)c(Cl)c1 | -4.22%
O=C(Nc1nnc(CCOCCOCCc2nnc(NC(=O)c3ccco3)s2)s1)c1ccco1 | -30.3%
COc1ccccc1CSc1nc2ccccc2[nH]1 | 1.93%
O=c1c2ccccc2oc2nc3n(c(=O)c12)CCCS3 | 5.66%
COc1cc(OC)c(/C=N/NC(=O)c2ccc([N+](=O)[O-])cc2)cc1Br | -4.41%
CCc1nn(-c2cc(Oc3cccc4ccccc34)nc(-c3ccccc3)n2)c(N)c1C#N | -15.9%
